# Experimental data published in ChEMBL document CHEMBL1961873, “Compounds: GSK PKIS; Assays: Nanosyn kinase panel” (2012).
# Key:
# [1] = target: Leukocyte tyrosine kinase receptor (Homo sapiens) (UniProt P29376); conditions: at 1 µM;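 further: each value is the mean inhibition of LTK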
# [2] = target: Tyrosine-protein kinase Lyn (Homo sapiens) (UniProt P07948); conditions: at 0.1 µM
# [3] = target: Tyrosine-protein kinase Lyn (Homo sapiens) (UniProt P07948); conditions: at 1 µM
# [4] = target: Tyrosine-protein kinase Lyn (Homo sapiens) (UniProt P07948); conditions: at 0.1 µM; remark: listed apart in the source
# [5] = target: Tyrosine-protein kinase Lyn (Homo sapiens) (UniProt P07948); conditions: at 1 µM; remark: listed apart in the source
# [6] = target: T1, Tyrosine-protein kinase Mer (Homo sapiens) (UniProt Q12866); conditions: at 0.1 µM
# T1 sequence (whole entry): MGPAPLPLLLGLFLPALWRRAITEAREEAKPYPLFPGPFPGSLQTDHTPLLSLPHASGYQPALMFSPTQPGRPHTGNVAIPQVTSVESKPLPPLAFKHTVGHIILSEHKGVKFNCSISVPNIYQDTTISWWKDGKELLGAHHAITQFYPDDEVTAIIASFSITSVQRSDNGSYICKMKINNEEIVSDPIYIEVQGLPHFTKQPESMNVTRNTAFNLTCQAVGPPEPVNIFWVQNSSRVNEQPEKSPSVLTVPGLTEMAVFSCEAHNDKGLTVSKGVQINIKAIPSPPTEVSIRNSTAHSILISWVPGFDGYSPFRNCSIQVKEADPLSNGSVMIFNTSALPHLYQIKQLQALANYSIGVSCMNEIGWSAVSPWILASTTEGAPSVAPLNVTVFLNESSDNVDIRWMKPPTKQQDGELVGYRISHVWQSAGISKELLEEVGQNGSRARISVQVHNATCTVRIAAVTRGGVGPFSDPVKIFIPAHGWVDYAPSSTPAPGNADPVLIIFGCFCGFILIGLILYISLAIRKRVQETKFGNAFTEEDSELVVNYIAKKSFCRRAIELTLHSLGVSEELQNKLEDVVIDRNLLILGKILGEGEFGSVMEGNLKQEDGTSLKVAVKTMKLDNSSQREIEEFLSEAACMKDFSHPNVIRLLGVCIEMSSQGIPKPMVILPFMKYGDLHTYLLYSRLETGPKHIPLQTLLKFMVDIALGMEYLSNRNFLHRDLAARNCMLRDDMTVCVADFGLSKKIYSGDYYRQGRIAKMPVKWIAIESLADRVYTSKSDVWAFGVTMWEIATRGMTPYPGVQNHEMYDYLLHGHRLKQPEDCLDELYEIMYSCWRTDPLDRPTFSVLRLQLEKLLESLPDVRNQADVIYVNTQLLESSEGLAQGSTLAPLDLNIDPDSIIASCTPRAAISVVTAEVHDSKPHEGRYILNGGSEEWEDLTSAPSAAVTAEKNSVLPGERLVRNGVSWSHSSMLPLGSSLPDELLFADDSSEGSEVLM
# [7] = target: T1, Tyrosine-protein kinase Mer (Homo sapiens); conditions: at 1 µM
# [8] = target: Hepatocyte growth factor receptor (Homo sapiens) (UniProt P08581); conditions: at 0.1 µM
# [9] = target: Hepatocyte growth factor receptor (Homo sapiens) (UniProt P08581); conditions: at 1 µM
# [10] = target: T2, Muscle, skeletal receptor tyrosine-protein kinase (Homo sapiens) (UniProt O15146); conditions: at 0.1 µM
# T2 sequence (whole entry): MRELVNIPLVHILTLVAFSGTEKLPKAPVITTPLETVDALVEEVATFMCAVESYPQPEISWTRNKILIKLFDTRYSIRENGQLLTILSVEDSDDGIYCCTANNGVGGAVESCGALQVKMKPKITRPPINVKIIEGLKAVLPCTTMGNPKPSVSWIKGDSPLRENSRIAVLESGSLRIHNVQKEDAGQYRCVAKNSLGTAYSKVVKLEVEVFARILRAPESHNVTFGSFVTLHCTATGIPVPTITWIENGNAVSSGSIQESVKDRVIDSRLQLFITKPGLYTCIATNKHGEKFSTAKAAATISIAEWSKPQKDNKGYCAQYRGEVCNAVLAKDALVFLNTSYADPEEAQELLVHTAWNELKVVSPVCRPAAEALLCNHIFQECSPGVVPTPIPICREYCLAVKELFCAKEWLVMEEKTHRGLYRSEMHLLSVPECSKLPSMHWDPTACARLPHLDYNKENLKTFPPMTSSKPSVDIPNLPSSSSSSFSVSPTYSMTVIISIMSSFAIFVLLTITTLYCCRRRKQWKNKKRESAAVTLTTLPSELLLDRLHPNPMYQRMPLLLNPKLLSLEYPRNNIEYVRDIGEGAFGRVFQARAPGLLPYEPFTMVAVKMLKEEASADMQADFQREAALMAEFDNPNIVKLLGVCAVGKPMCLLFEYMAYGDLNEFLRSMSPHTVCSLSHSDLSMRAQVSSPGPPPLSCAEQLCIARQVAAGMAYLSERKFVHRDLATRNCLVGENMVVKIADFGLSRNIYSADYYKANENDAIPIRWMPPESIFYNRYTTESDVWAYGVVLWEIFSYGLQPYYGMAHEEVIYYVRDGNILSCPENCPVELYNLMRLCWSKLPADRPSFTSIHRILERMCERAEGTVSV
# [11] = target: T2, Muscle, skeletal receptor tyrosine-protein kinase (Homo sapiens); conditions: at 1 µM
# [12] = target: Platelet-derived growth factor receptor alpha (Homo sapiens) (UniProt P16234); conditions: at 0.1 µM
# Chain of Platelet-derived growth factor receptor alpha (Homo sapiens) (P16234 whole entry): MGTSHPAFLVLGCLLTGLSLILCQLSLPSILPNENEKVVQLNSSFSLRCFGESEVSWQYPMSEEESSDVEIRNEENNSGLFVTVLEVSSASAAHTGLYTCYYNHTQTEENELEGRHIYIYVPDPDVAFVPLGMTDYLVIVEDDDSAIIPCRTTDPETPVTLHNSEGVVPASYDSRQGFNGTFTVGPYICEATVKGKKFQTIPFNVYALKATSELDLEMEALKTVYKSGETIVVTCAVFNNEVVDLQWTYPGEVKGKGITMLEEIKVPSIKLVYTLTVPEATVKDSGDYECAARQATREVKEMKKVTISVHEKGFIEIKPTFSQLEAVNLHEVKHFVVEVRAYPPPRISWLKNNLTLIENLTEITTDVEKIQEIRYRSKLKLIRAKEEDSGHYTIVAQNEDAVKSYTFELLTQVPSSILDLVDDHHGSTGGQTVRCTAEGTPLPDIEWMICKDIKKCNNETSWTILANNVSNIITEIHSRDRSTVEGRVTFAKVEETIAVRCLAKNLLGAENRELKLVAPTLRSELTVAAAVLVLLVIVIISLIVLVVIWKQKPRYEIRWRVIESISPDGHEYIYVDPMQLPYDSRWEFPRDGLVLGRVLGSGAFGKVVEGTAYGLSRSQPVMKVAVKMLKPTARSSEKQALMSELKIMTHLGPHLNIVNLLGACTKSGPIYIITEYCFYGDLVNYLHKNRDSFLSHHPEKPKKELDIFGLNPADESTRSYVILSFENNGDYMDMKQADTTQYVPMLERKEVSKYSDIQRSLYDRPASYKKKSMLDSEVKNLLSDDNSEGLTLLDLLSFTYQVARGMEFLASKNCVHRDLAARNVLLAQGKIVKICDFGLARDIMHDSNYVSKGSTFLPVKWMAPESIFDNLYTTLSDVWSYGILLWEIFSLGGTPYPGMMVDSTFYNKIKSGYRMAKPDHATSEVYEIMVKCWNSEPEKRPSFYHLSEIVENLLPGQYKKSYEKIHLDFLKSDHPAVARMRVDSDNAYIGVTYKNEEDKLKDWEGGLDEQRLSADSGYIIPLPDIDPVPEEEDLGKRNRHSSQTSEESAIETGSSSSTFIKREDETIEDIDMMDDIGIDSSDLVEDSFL
# [13] = target: Platelet-derived growth factor receptor alpha (Homo sapiens) (UniProt P16234); conditions: at 1 µM
# [14] = test system: Platelet-derived growth factor receptor alpha (Homo sapiens), P16234 [D842V]; conditions: at 0.1 µM
# Chain of Platelet-derived growth factor receptor alpha (Homo sapiens), P16234 [D842V] (P16234 whole entry D842V): as the sequence (P16234 whole entry) above, with D842V counted along it
# [15] = test system: Platelet-derived growth factor receptor alpha (Homo sapiens), P16234 [D842V]; conditions: at 1 µM
# [16] = test system: Platelet-derived growth factor receptor alpha (Homo sapiens), P16234 [T674I]; conditions: at 0.1 µM
# [17] = test system: Platelet-derived growth factor receptor alpha (Homo sapiens), P16234 [T674I]; conditions: at 1 µM
# [18] = test system: Platelet-derived growth factor receptor alpha (Homo sapiens), P16234 [V561D]; conditions: at 0.1 µM
# Chain of Platelet-derived growth factor receptor alpha (Homo sapiens), P16234 [V561D] (P16234 whole entry V561D): as the sequence (P16234 whole entry) above, with V561D counted along it
# [19] = test system: Platelet-derived growth factor receptor alpha (Homo sapiens), P16234 [V561D]; conditions: at 1 µM
# [20] = target: Platelet-derived growth factor receptor beta (Homo sapiens) (UniProt P09619); conditions: at 0.1 µM;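 further: reported value is the mean percent inhibition of the kinase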
# Chain of Leukocyte tyrosine kinase receptor (Homo sapiens) (P29376 whole entry): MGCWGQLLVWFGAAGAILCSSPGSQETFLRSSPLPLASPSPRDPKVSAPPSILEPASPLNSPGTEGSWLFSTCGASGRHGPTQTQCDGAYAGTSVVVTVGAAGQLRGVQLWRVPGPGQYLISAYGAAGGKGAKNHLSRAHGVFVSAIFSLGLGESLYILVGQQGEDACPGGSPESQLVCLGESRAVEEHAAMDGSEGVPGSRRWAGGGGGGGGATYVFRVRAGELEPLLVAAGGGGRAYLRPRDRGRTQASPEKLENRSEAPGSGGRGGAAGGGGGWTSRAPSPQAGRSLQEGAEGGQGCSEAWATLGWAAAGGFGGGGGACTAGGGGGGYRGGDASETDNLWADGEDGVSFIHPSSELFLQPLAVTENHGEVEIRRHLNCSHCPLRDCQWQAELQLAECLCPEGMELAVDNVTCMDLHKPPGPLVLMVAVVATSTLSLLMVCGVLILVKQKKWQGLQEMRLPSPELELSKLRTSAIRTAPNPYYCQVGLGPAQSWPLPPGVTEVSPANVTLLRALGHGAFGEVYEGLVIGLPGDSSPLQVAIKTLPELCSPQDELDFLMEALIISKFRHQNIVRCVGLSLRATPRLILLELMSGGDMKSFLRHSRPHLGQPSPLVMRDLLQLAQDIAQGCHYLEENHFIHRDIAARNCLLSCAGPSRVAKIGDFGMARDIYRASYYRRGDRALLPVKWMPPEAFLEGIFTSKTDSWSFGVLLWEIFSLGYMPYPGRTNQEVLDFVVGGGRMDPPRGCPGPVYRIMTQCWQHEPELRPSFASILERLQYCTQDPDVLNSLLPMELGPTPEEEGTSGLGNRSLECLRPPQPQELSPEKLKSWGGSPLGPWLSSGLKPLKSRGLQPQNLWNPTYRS
# Chain of Tyrosine-protein kinase Lyn (Homo sapiens) (P07948 2-512 limits assumed): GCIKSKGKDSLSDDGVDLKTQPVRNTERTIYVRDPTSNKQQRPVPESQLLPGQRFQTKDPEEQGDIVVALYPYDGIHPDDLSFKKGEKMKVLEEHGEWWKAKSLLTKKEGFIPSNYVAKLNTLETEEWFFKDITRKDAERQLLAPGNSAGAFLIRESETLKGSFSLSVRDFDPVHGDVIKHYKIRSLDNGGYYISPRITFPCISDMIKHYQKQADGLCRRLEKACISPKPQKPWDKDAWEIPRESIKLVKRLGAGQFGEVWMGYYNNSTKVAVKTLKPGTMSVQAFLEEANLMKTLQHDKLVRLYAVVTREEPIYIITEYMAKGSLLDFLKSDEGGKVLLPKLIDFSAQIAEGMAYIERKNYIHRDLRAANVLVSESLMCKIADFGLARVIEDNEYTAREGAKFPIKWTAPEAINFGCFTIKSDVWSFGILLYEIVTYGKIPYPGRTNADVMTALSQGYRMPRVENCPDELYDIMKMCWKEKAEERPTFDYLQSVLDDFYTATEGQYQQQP
Compound,inhibition [1],inhibition [2],inhibition [3],inhibition [4],inhibition [5],inhibition [6],inhibition [7],inhibition [8],inhibition [9],inhibition [10],inhibition [11],inhibition [12],inhibition [13],inhibition [14],inhibition [15],inhibition [16],inhibition [17],inhibition [18],inhibition [19],inhibition [20]
NC(=O)c1sc(-n2cnc3cc(C(F)(F)F)ccc32)cc1OCc1ccccc1Br,4.03%,3.08%,4.62%,2.14%,3.91%,-1.59%,4.52%,-0.38%,8.07%,1.36%,-0.86%,7.64%,6.52%,4.16%,5.38%,3.44%,2.59%,3.5%,4.58%,3.03%
Nc1nonc1-c1nc2cnccc2n1C1CCCCC1,2.35%,-2.05%,1.3%,-1.46%,-0.59%,-0.72%,1.5%,-2.89%,7.05%,-1.73%,3.94%,3.7%,18.1%,2.4%,16.9%,1.78%,19.5%,2.95%,14.4%,4.64%
CCn1c(-c2nonc2N)nc2c(C#CC(C)(C)O)nc(O[C@@H](CN)c3ccccc3)cc21,76.6%,2.08%,22.1%,0.81%,16.8%,0.05%,0.57%,3.67%,-0.12%,-1.29%,1.93%,32%,70.5%,49.8%,89.5%,34.5%,86.8%,29.6%,79.3%,50.3%
NS(=O)(=O)c1ccc(N/C=C2\C(=O)Nc3ccc4ncsc4c32)cc1,10.4%,6.6%,28.3%,2.87%,22.1%,0.39%,7.72%,14.9%,43.3%,11%,51.2%,54.4%,86.9%,55.5%,91.5%,15.1%,60.9%,48.2%,90.9%,56.5%
